# ± gives the standard deviation of the averaged measurements.
# Legend:
# Experiment in all cases: promoter activity interaction Z-score (Lux/OD deviation from empty-vector control); higher = stronger promoter induction by the compound
# [1] = system: E. coli BW25113 acrABp lux reporter
# Method in brief: (§1)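 Low-copy luxCDABE promoter reporters were carried by E. coli BW25113, either wild type or lacking one of three genes, grown in 40 µl LB Lennox in 384-well plates at 37°C. Each compound was run at four 1:2 dilutions in biological duplicates, with OD600 and luminescence read every 30 min for 12 h. Integration used 0–8 h for wild type and 1–9 h for deletion strains, and wells under 10% of the median growth value were removed. Luminescence normalised to growth was fitted against a control, and the Z-transformed residual is the score.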
# [2] = system: E. coli BW25113 micFp lux reporter
# Method in brief: as §1
# [3] = system: E. coli BW25113 ompFp lux reporter
# Method in brief: as §1
# [4] = system: E. coli BW25113 robp lux reporter
# Method in brief: as §1
# [5] = system: E. coli BW25113 soxSp lux reporter
# Method in brief: as §1
# [6] = system: E. coli BW25113 tolCp lux reporter
# Method in brief: as §1
# [7] = 0.056 µg/ml, genetic background: wild type
# [8] = 0.056 µg/ml, genetic background: ΔmarA
# [9] = 0.056 µg/ml, genetic background: Δrob
# [10] = 0.056 µg/ml, genetic background: ΔsoxS
# [11] = 0.11 µg/ml, genetic background: wild type
# [12] = 0.11 µg/ml, genetic background: ΔmarA
# [13] = 0.11 µg/ml, genetic background: Δrob
# [14] = 0.11 µg/ml, genetic background: ΔsoxS
# [15] = 0.22 µg/ml, genetic background: wild type
# [16] = 0.22 µg/ml, genetic background: ΔmarA
# [17] = 0.22 µg/ml, genetic background: Δrob
# [18] = 0.22 µg/ml, genetic background: ΔsoxS
# [19] = 0.44 µg/ml, genetic background: wild type
# [20] = 0.44 µg/ml, genetic background: ΔmarA
# [21] = 0.44 µg/ml, genetic background: Δrob
# [22] = 0.44 µg/ml, genetic background: ΔsoxS
smiles,measurement,setting,value
CN(C)[C@@H]1C(O)=C(C(N)=O)C(=O)[C@@]2(O)C(O)=C3C(=O)c4c(O)cccc4[C@@](C)(O)[C@H]3C[C@@H]12 [Tetracycline],promoter activity interaction Z-score,[1]; [7],0.26 ± 0.44
same,promoter activity interaction Z-score,[1]; [8],0.996 ± 0.81
same,promoter activity interaction Z-score,[1]; [9],-0.021 ± 0.06
same,promoter activity interaction Z-score,[1]; [10],-0.156 ± 0.057
same,promoter activity interaction Z-score,[1]; [11],0.439 ± 0.11
same,promoter activity interaction Z-score,[1]; [12],0.363 ± 1.1
same,promoter activity interaction Z-score,[1]; [13],0.655 ± 0.19
same,promoter activity interaction Z-score,[1]; [14],0.643 ± 0.026
same,promoter activity interaction Z-score,[1]; [15],1.07 ± 0.24
same,promoter activity interaction Z-score,[1]; [16],-0.35 ± 0.28
same,promoter activity interaction Z-score,[1]; [17],1.78 ± 0.42
same,promoter activity interaction Z-score,[1]; [18],1.59 ± 0.34
same,promoter activity interaction Z-score,[1]; [19],2.18 ± 0.16
same,promoter activity interaction Z-score,[1]; [20],-1.42 ± 0.33
same,promoter activity interaction Z-score,[1]; [21],5.96
same,promoter activity interaction Z-score,[1]; [22],-1.22
same,promoter activity interaction Z-score,[2]; [7],1.46 ± 0.49
same,promoter activity interaction Z-score,[2]; [8],0.0522 ± 0.015
same,promoter activity interaction Z-score,[2]; [9],-0.0785 ± 0.057
same,promoter activity interaction Z-score,[2]; [10],0.373 ± 0.06
same,promoter activity interaction Z-score,[2]; [11],2.61 ± 0.64
same,promoter activity interaction Z-score,[2]; [12],0.188 ± 0.14
same,promoter activity interaction Z-score,[2]; [13],0.177 ± 0.19
same,promoter activity interaction Z-score,[2]; [14],1.44 ± 0.23
same,promoter activity interaction Z-score,[2]; [15],3.37 ± 0.62
same,promoter activity interaction Z-score,[2]; [16],0.403 ± 0.2
same,promoter activity interaction Z-score,[2]; [17],0.131 ± 0.15
same,promoter activity interaction Z-score,[2]; [18],1.86 ± 0.2
same,promoter activity interaction Z-score,[2]; [19],0.313 ± 0.3
same,promoter activity interaction Z-score,[2]; [20],0.3 ± 0.28
same,promoter activity interaction Z-score,[2]; [21],-0.128 ± 0.088
same,promoter activity interaction Z-score,[2]; [22],-0.349 ± 0.37
same,promoter activity interaction Z-score,[3]; [7],1.85 ± 1.5
same,promoter activity interaction Z-score,[3]; [8],1.72 ± 1.3
same,promoter activity interaction Z-score,[3]; [9],1.96 ± 1.3
same,promoter activity interaction Z-score,[3]; [10],0.631 ± 0.11
same,promoter activity interaction Z-score,[3]; [11],2.68 ± 1
same,promoter activity interaction Z-score,[3]; [12],2.53 ± 0.79
same,promoter activity interaction Z-score,[3]; [13],2.36 ± 0.4
same,promoter activity interaction Z-score,[3]; [14],2.15 ± 1
same,promoter activity interaction Z-score,[3]; [15],1.98 ± 0.54
same,promoter activity interaction Z-score,[3]; [16],1.86 ± 0.28
same,promoter activity interaction Z-score,[3]; [17],1.26 ± 0.07
same,promoter activity interaction Z-score,[3]; [18],2.71 ± 0.19
same,promoter activity interaction Z-score,[3]; [19],-0.73 ± 0.18
same,promoter activity interaction Z-score,[3]; [20],-1.97 ± 1.1
same,promoter activity interaction Z-score,[3]; [22],-3.24
same,promoter activity interaction Z-score,[4]; [7],0.998 ± 1.4
same,promoter activity interaction Z-score,[4]; [8],0.179 ± 0.2
same,promoter activity interaction Z-score,[4]; [9],0.105 ± 0.73
same,promoter activity interaction Z-score,[4]; [10],-0.0139 ± 0.3
same,promoter activity interaction Z-score,[4]; [11],1.13 ± 0.42
same,promoter activity interaction Z-score,[4]; [12],-0.0571 ± 0.62
same,promoter activity interaction Z-score,[4]; [13],0.458 ± 0.4
same,promoter activity interaction Z-score,[4]; [14],0.51 ± 0.84
same,promoter activity interaction Z-score,[4]; [15],-0.261 ± 0.053
same,promoter activity interaction Z-score,[4]; [16],-0.985 ± 0.35
same,promoter activity interaction Z-score,[4]; [17],0.638 ± 0.37
same,promoter activity interaction Z-score,[4]; [18],0.945 ± 1.1
same,promoter activity interaction Z-score,[4]; [19],-1.59 ± 0.88
same,promoter activity interaction Z-score,[4]; [20],-2.19 ± 0.95
same,promoter activity interaction Z-score,[4]; [22],-2.66 ± 0.43
same,promoter activity interaction Z-score,[5]; [7],0.151 ± 0.19
same,promoter activity interaction Z-score,[5]; [8],0.0648 ± 0.063
same,promoter activity interaction Z-score,[5]; [9],-0.00055 ± 0.21
same,promoter activity interaction Z-score,[5]; [10],-0.162 ± 0.37
same,promoter activity interaction Z-score,[5]; [11],0.728 ± 0.037
same,promoter activity interaction Z-score,[5]; [12],0.346 ± 0.055
same,promoter activity interaction Z-score,[5]; [13],0.252 ± 0.33
same,promoter activity interaction Z-score,[5]; [14],0.493 ± 0.026
same,promoter activity interaction Z-score,[5]; [15],1.18 ± 0.3
same,promoter activity interaction Z-score,[5]; [16],0.609 ± 0.14
same,promoter activity interaction Z-score,[5]; [17],0.598 ± 0.38
same,promoter activity interaction Z-score,[5]; [18],1.26 ± 0.17
same,promoter activity interaction Z-score,[5]; [19],1.56 ± 0.18
same,promoter activity interaction Z-score,[5]; [20],1.47 ± 0.25
same,promoter activity interaction Z-score,[5]; [21],1.46 ± 1
same,promoter activity interaction Z-score,[5]; [22],0.966 ± 0.8
same,promoter activity interaction Z-score,[6]; [7],0.446 ± 0.25
same,promoter activity interaction Z-score,[6]; [8],0.201 ± 0.44
same,promoter activity interaction Z-score,[6]; [9],0.673 ± 1.5
same,promoter activity interaction Z-score,[6]; [10],-0.654 ± 0.27
same,promoter activity interaction Z-score,[6]; [11],1.04 ± 0.64
same,promoter activity interaction Z-score,[6]; [12],0.0643 ± 0.81
same,promoter activity interaction Z-score,[6]; [13],0.925 ± 0.084
same,promoter activity interaction Z-score,[6]; [14],-0.579 ± 0.46
same,promoter activity interaction Z-score,[6]; [15],1.19 ± 1.5
same,promoter activity interaction Z-score,[6]; [16],1.09 ± 0.74
same,promoter activity interaction Z-score,[6]; [17],1.09 ± 0.63
same,promoter activity interaction Z-score,[6]; [18],0.351 ± 1.5
same,promoter activity interaction Z-score,[6]; [19],-0.0424 ± 0.045
same,promoter activity interaction Z-score,[6]; [20],1.29 ± 2
same,promoter activity interaction Z-score,[6]; [21],1.15 ± 0.23
same,promoter activity interaction Z-score,[6]; [22],0.632 ± 1.4
